About 2,600 (0.72%) of roughly 360,000 compounds were called active. Roughly 5% stayed inconclusive and do not appear here. Calls come from the whole dose curve; as a rule, active = well fitted inhibition curve with a large enough effect; inconclusive = small, poorly fitted or top-dose-only effect; inactive = no such curve, though single readings can be large or run the other way. For the sample, actives were picked, then their nearest neighbours and some compounds at random.
Test: Primary qHTS for Inhibitors of ATXN expression; note: nearly all actives have a fitted effect of over 55% in size
Details: HEK-293 ATXN2-luciferase reporter, luminescence, 24 h; series mostly up to 57 µM; activity change, negative = inhibition: at the top concentration
Summary of the method: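 qHTS (up to 57 uM final) was run with 24 h compound exposure of reporter cells at 37 °C. Each well was multiplexed: SteadyGlo luminescence measured ATXN2-luciferase expression after a fluorogenic Gly-Phe-AFC viability readout (25 uM final).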
% is set by controls: 0 for no effect and ±100 for the full control effect; potency is the fitted concentration of half-maximal effect.

Activity change, negative = inhibition, inactive:
CCOc1cc(C=C2C(=O)N(c3ccccc3)N=C2C)cc(Cl)c1OCC(=O)OC -6.07%, Cc1ccc(S(=O)(=O)c2nc(-c3cccs3)oc2NCc2cccnc2)cc1 -0.794%, COc1cc(C=CC(=O)O)ccc1O -4.31%, NCC[C@H](O)C(=O)N[C@@H]1C[C@H](N)[C@@H](O[C@H]2O[C@H](CN)[C@@H](O)[C@H](O)[C@@H]2O)[C@H](O)[C@@H]1O[C@H]1O[C@H](CO)[C@@H](O)[C@H](N)[C@@H]1O 0.946% [at 0.709 µM], CCOc1ccccc1CNC(=O)c1ccc(-n2c(C)cc3c2CCC(C)C3)cc1 (centres undefined) 0%, COC(=O)c1ccccc1NC(=O)c1cc(-c2ccccc2O)no1 -7.07%, CN(Cc1ccccc1)c1ncnc2onc(-c3ccc(F)cc3)c12 -8.81%, CCOc1ccc(NC(=O)Cn2c(C)ccc(C#N)c2=O)cc1 -0.689%, CC(=O)c1cccc(-c2cnc3c(NC=O)cc(-c4cccc(C(=O)N(C)C)c4)cn23)c1 -7.72%, CN(C)CCNC(=O)Nc1cccc(Cl)c1Cl 1.81%, CCOc1cc2ccccc2cc1C(=O)Nc1ccccn1 6.94%, CCCn1ccc2c(OCC(=O)NCc3ccc(F)cc3)cccc2c1=O -5.76%, COc1ccccc1NC(=O)CC(NCCN(C)C)C(=O)O (centres undefined) -5.08%, O=C(Nc1cccc2cccnc12)c1cccc2c(Br)cccc12 8.25%, O=C(c1cccc(Cl)c1)N1CCN(CCc2ccncc2)CC1 1.16%, COC(=O)c1cc(OC)ccc1-c1ccc(OC)cc1 1.37%, Cc1ccc(CNC(=O)CCc2c(C)nc3nc(CNC(=O)OC(C)(C)C)nn3c2C)cc1 -14.2%, CCc1cc2c(-c3ccccc3)cc(=O)oc2c2c1OCN(Cc1ccc(C)cc1)C2 10.3%

Potency, inactive:
Cc1ccc(CNC(=O)CCc2c(C)nc3c(c(C)nn3-c3ccccc3)c2C)cc1

Potency, active:
CCN(CC)CCC(c1ccc2c(c1)OCO2)c1c(OC)cc(OC)c2c(-c3ccccc3)cc(=O)oc12 (centres undefined) 31.6 µM, CC(C)(C)CC(C)(C)NCC(O)COCCOc1ccc(Br)cc1 (centres undefined) 22.4 µM, COc1ccc(C2CC(c3ccccc3)=NN2C(=O)c2ccc(Cl)c([N+](=O)[O-])c2)cc1 (centres undefined) 28.2 µM, Cc1ccc(C)c(N2CCN(C(=O)CCCCCn3c(=S)[nH]c4ccc(N5CCOCC5)cc4c3=O)CC2)c1 2.82 µM, O=C(N/N=C/c1ccccc1O)/C(=C/c1ccccc1)CCO 3.55 µM

Reference: PubChem BioAssay AID1745845 (National Center for Advancing Translational Sciences (NCATS), 2022)
